Inconclusive results are not listed. The source made the active and inactive calls. Unless noted, the call rests on the fitted dose curve; in most records, active means well fitted inhibition curve with a large enough effect; inconclusive means small, poorly fitted or top-dose-only effect; inactive means flat fitted curve, though single readings scatter.
Key:
[1] = qHTS drug screen for cell cycle checkpoint inhibitors in PARPi-resistant BRCA-mutant ovarian cancer cell lines. (AID 1963452; calls by dose curve); details: PEO1/OlaR viability, CellTiter-Glo luminescence, 96 h; for Z-AUC: stronger effect = lower value
In short: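 PEO1, PEO4 and PEO1/OlaR ovarian cancer cells, 600 per well, exposed 96 h at 37C to a dilution series. Viability read by CellTiter-Glo luminescence, normalized to DMSO and empty wells; activity summarized as Z-AUC.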

[2] = qHTS profiling for inhibitors of Plasmodium falciparum proliferation (AID 504749);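 on activity, negative = inhibition: 0% = DMSO vehicle and full inhibition = artemisinin control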; on all read-outs here: nearly all actives have a fitted effect of over 60% in size; details: P. falciparum in erythrocytes, SYBR Green DNA, 72 h; for activity, negative = inhibition: at 28.7 µM (top of the series)
In short: (§1)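 Fluorescence of SYBR Green-bound parasite DNA, read at 485/535 nm, served as the growth measure. Infected erythrocytes were cultured with compound 72 h; artemisinin (0.29 uM) and DMSO wells defined the normalization range.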

[3] = test system: 3D7; experiment: as above; details: P. falciparum in erythrocytes, SYBR Green DNA, 72 h; series mostly up to 28.7 µM
In short: as §1

[4] = test system: 7G8; experiment: as above; details: P. falciparum in erythrocytes, SYBR Green DNA, 72 h; series mostly up to 28.7 µM
In short: as §1

[5] = test system: AA1029; experiment: as above; details: P. falciparum in erythrocytes, SYBR Green DNA, 72 h; series mostly up to 28.7 µM
In short: as §1

[6] = test system: AS120; experiment: as above; details: P. falciparum in erythrocytes, SYBR Green DNA, 72 h; series mostly up to 28.7 µM
In short: as §1

[7] = test system: ATS189; experiment: as above; details: P. falciparum in erythrocytes, SYBR Green DNA, 72 h; series mostly up to 28.7 µM
In short: as §1

[8] = test system: ATS95; experiment: as above; details: P. falciparum in erythrocytes, SYBR Green DNA, 72 h; series mostly up to 28.7 µM
In short: as §1

[9] = test system: C2A; experiment: as above; details: P. falciparum in erythrocytes, SYBR Green DNA, 72 h; series mostly up to 28.7 µM
In short: as §1

[10] = test system: CP185; experiment: as above; details: P. falciparum in erythrocytes, SYBR Green DNA, 72 h; series mostly up to 28.7 µM
In short: as §1

[11] = test system: CP191; experiment: as above; details: P. falciparum in erythrocytes, SYBR Green DNA, 72 h; series mostly up to 28.7 µM
In short: as §1

[12] = test system: CP192; experiment: as above; details: P. falciparum in erythrocytes, SYBR Green DNA, 72 h; series mostly up to 28.7 µM
In short: as §1

[13] = test system: CP194; experiment: as above; details: P. falciparum in erythrocytes, SYBR Green DNA, 72 h; series mostly up to 28.7 µM
In short: as §1

[14] = test system: CP201; experiment: as above; details: P. falciparum in erythrocytes, SYBR Green DNA, 72 h; series mostly up to 28.7 µM
In short: as §1

[15] = test system: CP203; experiment: as above; details: P. falciparum in erythrocytes, SYBR Green DNA, 72 h; series mostly up to 28.7 µM
In short: as §1

[16] = test system: CP211; experiment: as above; details: P. falciparum in erythrocytes, SYBR Green DNA, 72 h; series mostly up to 28.7 µM
In short: as §1

[17] = test system: CP215; experiment: as above; details: P. falciparum in erythrocytes, SYBR Green DNA, 72 h; series mostly up to 28.7 µM
In short: as §1

[18] = test system: CP217; experiment: as above; details: P. falciparum in erythrocytes, SYBR Green DNA, 72 h; series mostly up to 28.7 µM
In short: as §1

[19] = measured here: PEO1 parental Z-AUC
Potency means the concentration at half of the fitted maximal effect.

COc1cc2c(cc1O)CCN[C@]21CS[C@@H]2c3c(OC(C)=O)c(C)c4c(c3[C@H](COC1=O)N1[C@@H]2[C@H]2c3c(cc(C)c(OC)c3O)C[C@@H]([C@@H]1O)N2C)OCO4
Potency [1]: 39.9 nM (active) | Z-AUC [1, 19]: -2.17 | Z-AUC ([1]; measured here: PEO4 Z-AUC): -1.65

CCC(=O)NS(=O)(=O)c1ccc(-c2c(-c3ccccc3)noc2C)cc1
Z-AUC [1]: -0.948 (inactive) | Z-AUC [1, 19]: -1.08 | Z-AUC ([1]; measured here: PEO4 Z-AUC): -1.33

O=C(NC[C@H](O)CN1CCc2ccccc2C1)c1cc(NC2COC2)ncn1
Z-AUC [1]: 0.421 (inactive) | Z-AUC [1, 19]: 0.62 | Z-AUC ([1]; measured here: PEO4 Z-AUC): 0.347

COC(=O)[C@H]1[C@H]2C[C@@H]3c4[nH]c5ccccc5c4CCN3C[C@H]2C[C@@H](OC(=O)c2cc(OC)c(OC)c(OC)c2)[C@@H]1OC
Potency ([2]; parasite line A): 355 nM (active) | Potency ([2]; parasite line B): 631 nM (active) | Potency [3]: 891 nM (active) | Potency [4]: 50.1 nM (active) | Potency [5]: 282 nM (active) | Potency [6]: 199 nM (active) | Potency [7]: 708 nM (active) | Potency [8]: 398 nM (active) | Potency [9]: 282 nM (active) | Potency [10]: 398 nM (active) | Potency [11]: 398 nM (active) | Potency [12]: 338 nM (active) | Potency [13]: 536 nM (active) | Potency [14]: 849 nM (active) | Potency [15]: 536 nM (active) | Potency [16]: 601 nM (active) | Potency [17]: 757 nM (active) | Potency [18]: 355 nM (active)

CC1=C(/C=C/C(C)=C/C=C/C(C)=C/C=C/C=C(C)/C=C/C=C(C)/C=C/C2=C(C)C(=O)CCC2(C)C)C(C)(C)CCC1=O
activity, negative = inhibition ([2]; parasite line A): -4.18% (inactive) | activity, negative = inhibition ([2]; parasite line B): 4.39% (inactive) | Potency [3]: inactive | Potency [4]: inactive | Potency [5]: inactive | Potency [6]: inactive | Potency [7]: inactive | Potency [8]: inactive | Potency [9]: inactive | Potency [10]: inactive | Potency [11]: inactive | Potency [12]: inactive | Potency [13]: inactive | Potency [14]: inactive | Potency [15]: inactive | Potency [16]: inactive | Potency [17]: inactive | Potency [18]: inactive

CO[C@H]1C[C@@H]2CC[C@@H](C)[C@@](O)(O2)C(=O)C(=O)N2CCCC[C@H]2C(=O)O[C@H]([C@H](C)C[C@@H]2CC[C@@H](OCCO)[C@H](OC)C2)CC(=O)[C@H](C)/C=C(\C)[C@@H](O)[C@@H](OC)C(=O)[C@H](C)C[C@H](C)/C=C/C=C/C=C/1C
Potency ([2]; parasite line A): 2240 nM (active) | Potency ([2]; parasite line B): 1120 nM (active) | Potency [3]: 1780 nM (active) | Potency [4]: 1120 nM (active) | Potency [5]: 1410 nM (active) | Potency [6]: 1120 nM (active) | Potency [7]: 1260 nM (active) | Potency [8]: 2000 nM (active) | Potency [9]: 3160 nM (active) | Potency [10]: 3160 nM (active) | Potency [11]: 1120 nM (active) | Potency [12]: 4780 nM (active) | Potency [13]: 1690 nM (active) | Potency [14]: 6010 nM (active) | Potency [15]: 1900 nM (active) | Potency [16]: 4260 nM (active) | Potency [17]: 1690 nM (active) | Potency [18]: 1000 nM (active)

CCCCCCCCCCCCCC[n+]1ccc(C)cc1
Potency ([2]; parasite line A): 2510 nM (active) | Potency ([2]; parasite line B): 5620 nM (active) | Potency [3]: 2510 nM (active) | Potency [4]: 1120 nM (active) | Potency [5]: 3980 nM (active) | Potency [6]: 3550 nM (active) | Potency [7]: 5620 nM (active) | Potency [8]: 2820 nM (active) | Potency [9]: 3160 nM (active) | Potency [10]: 5010 nM (active) | Potency [11]: 2820 nM (active) | Potency [12]: 4780 nM (active) | Potency [13]: 4260 nM (active) | Potency [14]: 4780 nM (active) | Potency [15]: 3790 nM (active) | Potency [16]: 3380 nM (active) | Potency [17]: 4260 nM (active) | Potency [18]: 3980 nM (active)

Nc1c(N=Nc2ccc(-c3ccc(N=Nc4cc(S(=O)(=O)O)c5ccccc5c4N)cc3)cc2)cc(S(=O)(=O)O)c2ccccc12
activity, negative = inhibition ([2]; parasite line A): 6.43% (inactive) | activity, negative = inhibition ([2]; parasite line B): -3.17% (inactive) | Potency [3]: inactive | Potency [4]: inactive | Potency [5]: inactive | Potency [6]: inactive | Potency [7]: inactive | Potency [8]: inactive | Potency [9]: inactive | Potency [10]: inactive | Potency [11]: inactive | Potency [12]: inactive | Potency [13]: inactive | Potency [14]: inactive | Potency [15]: inactive | Potency [16]: inactive | Potency [17]: inactive | Potency [18]: inactive

Nc1ncnc2c1ncn2[C@@H]1O[C@H](COP(=O)(O)OP(=O)(O)OP(=O)(O)O)[C@@H](O)[C@H]1O
activity, negative = inhibition ([2]; parasite line A): 19.4% (inactive) | activity, negative = inhibition ([2]; parasite line B): 9.47% (inactive) | Potency [3]: inactive | Potency [4]: inactive | Potency [5]: inactive | Potency [6]: inactive | Potency [7]: inactive | Potency [8]: inactive | Potency [9]: inactive | Potency [10]: inactive | Potency [11]: inactive | Potency [12]: inactive | Potency [13]: inactive | Potency [14]: inactive | Potency [15]: inactive | Potency [16]: inactive | Potency [17]: inactive | Potency [18]: inactive

Nc1c(Br)cc(Br)cc1CNC1CCC(O)CC1 (configuration not stated)
activity, negative = inhibition ([2]; parasite line A): 8.81% (inactive) | activity, negative = inhibition ([2]; parasite line B): -8.99% (inactive) | Potency [3]: inactive | Potency [4]: inactive | Potency [5]: inactive | Potency [6]: inactive | Potency [7]: inactive | Potency [8]: inactive | Potency [9]: inactive | Potency [10]: inactive | Potency [11]: inactive | Potency [12]: inactive | Potency [13]: inactive | Potency [14]: inactive | Potency [16]: inactive | Potency [17]: inactive | Potency [18]: inactive

CCN(CC)Cc1cc(Nc2ccnc3cc(Cl)ccc23)ccc1O
Potency ([2]; parasite line A): 35.5 nM (active) | Potency ([2]; parasite line B): 39.8 nM (active) | Potency [3]: 28.2 nM (active) | Potency [4]: 35.5 nM (active) | Potency [5]: 63.1 nM (active) | Potency [6]: 44.7 nM (active) | Potency [7]: 141 nM (active) | Potency [8]: 63.1 nM (active) | Potency [9]: 56.2 nM (active) | Potency [10]: 63.1 nM (active) | Potency [11]: 39.8 nM (active) | Potency [12]: 161 nM (active) | Potency [13]: 128 nM (active) | Potency [14]: 90.7 nM (active) | Potency [15]: 144 nM (active) | Potency [16]: 64.2 nM (active) | Potency [17]: 128 nM (active) | Potency [18]: 112 nM (active)
